Results taken from PubChem BioAssay AID1159580 (chemical genetic matrix, 2015).
The whole screen tested about 5,500 compounds, of which about 2,000 (36%) were called active. Not shown: some 18% with an inconclusive outcome. Rule as the data show it: active = normalized growth mostly below about 0.91 (no sharp cut-off); inconclusive = no clear call, values can overlap the other calls; inactive = mostly above about 0.92. This is one part of the list.

Assay: chemical genetic growth profiling, strain panel (AID 1159580);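 also: tested at 20 µM; growth read once vehicle control cultures reached saturation at 30 °C; 1 = growth at the plate median or of vehicle wells; lower values mean less growth of the strain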
Details: S. cerevisiae deletion strains, growth OD
[1] = locus YHR030C, strain SLT2, hits give low values
[2] = locus YJL095W, strain BCK1, hits give low values

Measured: normalized growth

Cc1cc(=O)c2c(O)cc(O)c(C)c2o1
active: locus YDR137W, strain rgp1, hits give low values 0.504 | locus YDR195W, strain ref2 1.34 [resistant] | locus YDR335W, strain msn5, hits give low values 0.897 | locus YER155C, strain BEM2 (second series), hits give low values 0.808 | locus YHR142W, strain chs7, hits give low values 0.869 | locus YLR262C, strain YPT6 (second series), hits give low values 0.507 | locus YLR320W, strain mms22, hits give low values 0.853 | locus YOR270C, strain vph1, hits give low values 0.729 | locus YPL051W, strain arl3, hits give low values 0.859
inactive: locus YAL021C, strain ccr4, hits give low values 0.976 | locus YAL026C, strain drs2, hits give low values 0.926 | locus YAL030W, strain snc1, hits give low values 0.954 | locus YBL061C, strain skt5, hits give low values 0.951 | locus YBR009C, strain hhf1, hits give low values 0.953 | locus YBR021W, strain FUR4, hits give low values 0.995 | locus YBR023C, strain chs3, hits give low values 0.936 | locus YBR171W, strain sec66, hits give low values 0.921 | locus YBR229C, strain ROT2, hits give low values 0.987 | locus YBR231C, strain swc5, hits give low values 0.924 | locus YBR279W, strain paf1, hits give low values 0.946 | locus YCL011C, strain gbp2, hits give low values 0.951 | locus YCL016C, strain dcc1, hits give low values 0.937 | locus YCL029C, strain bik1, hits give low values 0.994 | locus YCL061C, strain MRC1, hits give low values 0.938 | locus YCL069W, strain vba3, hits give low values 0.982 | locus YCR088W, strain abp1, hits give low values 0.965 | locus YDL005C, strain med2, hits give low values 0.963 | locus YDL035C, strain GPR1, hits give low values 1.02 | locus YDL040C, strain nat1, hits give low values 0.979 | locus YDL074C, strain BRE1, hits give low values 1.02 | locus YDL101C, strain DUN1, hits give low values 0.975 | locus YDL134C, strain PPH21, hits give low values 0.996 | locus YDL185W, strain tfp1, hits give low values 0.962 | locus YDL192W, strain arf1, hits give low values 0.988 | locus YDR001C, strain nth1, hits give low values 0.959 | locus YDR069C, strain doa4, hits give low values 0.962 | locus YDR101C, strain arx1, hits give low values 1.01 | locus YDR159W, strain sac3, hits give low values 0.907 | locus YDR162C, strain NBP2, hits give low values 1.03 | locus YDR297W, strain sur2, hits give low values 0.966 | locus YDR318W, strain mcm21, hits give low values 0.988 | locus YDR334W, strain swr1, hits give low values 0.951 | locus YDR388W, hits give low values 0.98 | locus YDR392W, strain spt3, hits give low values 0.753 | locus YDR502C, strain sam2, hits give low values 0.977 | locus YEL003W, strain gim4, hits give low values 0.95 | locus YEL037C, strain rad23, hits give low values 0.961 | locus YEL061C, strain CIN8 (second series), hits give low values 0.943 | locus YEL061C, strain CIN8, hits give low values 0.993 | locus YER015W, strain faa2, hits give low values 0.95 | locus YER016W, strain bim1, hits give low values 0.937 | locus YER110C, hits give low values 0.968 | locus YER111C, strain swi4, hits give low values 0.934 | locus YER155C, strain BEM2, hits give low values 0.987 | locus YER167W, strain BCK2, hits give low values 1 | locus YFR010W, strain ubp6, hits give low values 0.942 | locus YGL078C, strain dbp3, hits give low values 0.965 | locus YGL086W, strain mad1, hits give low values 1 | locus YGL167C, strain pmr1, hits give low values 0.936 | locus YGL173C, strain kem1, hits give low values 0.946 | locus YGL227W, strain vid30, hits give low values 0.957 | locus YGL240W, strain doc1, hits give low values 0.931 | locus YGL248W, strain PDE1, hits give low values 0.995 | locus YGL253W, strain hxk2, hits give low values 0.962 | locus YGR078C, strain PAC10, hits give low values 0.985 | locus YGR135W, strain pre9, hits give low values 0.965 | locus YGR229C, strain SMI1, hits give low values 1.01 | locus YGR252W, strain gcn5, hits give low values 1.03 | locus YHR013C, strain ard1, hits give low values 1.05 | locus YHR027C, strain rpn1, hits give low values 0.964 | [1] 0.996 | locus YHR079C, strain IRE1 (second series), hits give low values 0.988 | locus YHR094C, strain hxt1, hits give low values 0.983 | locus YHR129C, strain ARP1, hits give low values 0.985 | locus YHR200W, strain rpn10, hits give low values 0.96 | locus YIL066C, strain RNR3, hits give low values 0.991 | locus YIL073C, strain SPO22, hits give low values 0.967 | locus YIL125W, strain kgd1, hits give low values 1 | locus YIR030C, strain dcg1, hits give low values 0.973 | locus YJL092W, strain hpr5, hits give low values 0.964 | locus YJL095W, strain BCK1 (second series), hits give low values 0.962 | [2] 0.962 | locus YJL115W, strain asf1, hits give low values 0.971 | locus YJL129C, strain trk1, hits give low values 0.901 | locus YJL134W, strain LCB3, hits give low values 0.989 | locus YJL154C, strain vps35, hits give low values 0.977 | locus YJL164C, strain tpk1, hits give low values 0.946 | locus YJL166W, strain qcr8, hits give low values 0.956 | locus YJL168C, strain set2, hits give low values 0.976 | locus YJL187C, strain SWE1 (second series), hits give low values 0.97 | locus YJL187C, strain SWE1, hits give low values 0.935 | locus YJR043C, strain POL32, hits give low values 1.05 | locus YKL009W, strain mrt4, hits give low values 0.954 | locus YKL068W, hits give low values 0.985 | locus YKL085W, strain MDH1 (second series), hits give low values 0.984 | locus YKL085W, strain MDH1, hits give low values 0.984 | locus YKL160W, strain elf1, hits give low values 0.908 | locus YKL190W, strain CNB1, hits give low values 0.993 | locus YKR001C, strain vps1, hits give low values 0.949 | locus YKR026C, strain gcn3, hits give low values 0.96 | locus YKR091W, strain srl3, hits give low values 0.96 | locus YLL001W, strain dnm1, hits give low values 0.944 | locus YLL026W, hits give low values 0.962 | locus YLL041C, strain sdh2, hits give low values 0.971 | locus YLR027C, strain aat2, hits give low values 0.962 | locus YLR039C, strain RIC1, hits give low values 0.919 | locus YLR058C, strain SHM2, hits give low values 0.982 | locus YLR102C, strain apc9, hits give low values 0.982 | locus YLR221C, strain rsa3, hits give low values 0.977 | locus YLR258W, strain gsy2, hits give low values 0.965 | locus YLR268W, strain sec22, hits give low values 1 | locus YLR330W, strain CHS5, hits give low values 0.993 | locus YLR342W, strain FKS1, hits give low values 0.962 | locus YLR357W, strain rsc2, hits give low values 1 | locus YLR370C, strain arc18, hits give low values 0.971 | locus YLR371W, strain rom2, hits give low values 0.983 | locus YLR384C, strain iki3, hits give low values 0.942 | locus YLR418C, strain cdc73, hits give low values 0.925 | locus YML016C, strain PPZ1, hits give low values 0.982 | locus YML032C, strain rad52, hits give low values 0.987 | locus YML120C, strain ndi1, hits give low values 0.949 | locus YML124C, strain tub3, hits give low values 0.98 | locus YMR058W, strain fet3, hits give low values 0.928 | locus YMR078C, strain ctf18, hits give low values 0.989 | locus YMR125W, strain sto1, hits give low values 0.951 | locus YMR129W, hits give low values 0.958 | locus YMR205C, strain PFK2, hits give low values 0.896 | locus YMR223W, strain ubp8, hits give low values 0.97 | locus YMR231W, strain pep5, hits give low values 0.933 | locus YMR263W, strain SAP30, hits give low values 0.965 | locus YMR307W, strain GAS1, hits give low values 1.05 | locus YNL067W, strain RPL9B, hits give low values 0.978 | locus YNL071W, strain lat1, hits give low values 0.938 | locus YNL209W, strain ssb2, hits give low values 0.96 | locus YNL233W, strain BNI4, hits give low values 0.941 | locus YNL248C, strain rpa49, hits give low values 0.929 | locus YNL250W, strain rad50, hits give low values 0.976 | locus YNL271C, strain bni1, hits give low values 0.982 | locus YNL298W, strain CLA4, hits give low values 0.983 | locus YNL307C, strain MCK1, hits give low values 0.956 | locus YNL322C, strain KRE1 (second series), hits give low values 0.971 | locus YNL322C, strain KRE1, hits give low values 1.01 | locus YNR049C, strain mso1, hits give low values 0.969 | locus YNR052C, strain pop2, hits give low values 0.978 | locus YOL006C, strain TOP1, hits give low values 1.09 | locus YOL012C, strain htz1 0.94 | locus YOL147C, strain pex11, hits give low values 0.99 | locus YOR001W, strain rrp6, hits give low values 0.909 | locus YOR061W, strain CKA2, hits give low values 1.02 | locus YOR069W, strain VPS5, hits give low values 0.98 | locus YOR070C, strain gyp1, hits give low values 0.961 | locus YOR080W, strain dia2, hits give low values 0.972 | locus YOR083W, strain WHI5, hits give low values 0.919 | locus YOR106W, strain vam3, hits give low values 0.869 | locus YOR136W, strain idh2, hits give low values 0.981 | locus YOR144C, strain elg1, hits give low values 0.982 | locus YOR184W, strain ser1, hits give low values 1.04 | locus YOR265W, strain rbl2, hits give low values 0.964 | locus YOR290C, strain snf2, hits give low values 0.898 | locus YOR316C, strain cot1, hits give low values 0.969 | locus YPL078C, strain atp4, hits give low values 0.942 | locus YPL106C, strain sse1, hits give low values 0.942 | locus YPL240C, strain hsp82, hits give low values 0.959 | locus YPL241C, strain CIN2, hits give low values 0.998 | locus YPR119W, strain clb2, hits give low values 0.995 | locus YPR141C, strain kar3, hits give low values 0.987 | locus YPR163C, strain tif3, hits give low values 0.992 | locus YPR167C, strain met16, hits give low values 0.979 | strain wtn01, hits give low values 1.01

COc1cc2oc3cc(OC)c(OC)c(CC=C(C)C)c3c(=O)c2c(OC)c1CC=C(C)C
inactive: [1] 0.934 | locus YHR079C, strain IRE1, hits give low values 0.927 | [2] 0.918 | locus YJR066W, strain TOR1, hits give low values 0.885 | locus YLR113W, strain HOG1, hits give low values 0.895 | locus YNL183C, strain NPR1, hits give low values 0.862 | locus YOR231W, strain MKK1, hits give low values 0.905 | locus YPL256C, strain CLN2, hits give low values 0.955
